Compound activity: PubChem, National Center for Advancing Translational Sciences (NCATS)
Shown is part of a subset that was picked to be rich in hits.
CHX counter: counter-screen hit for Shiga toxin inhibitors, cycloheximide; cell reporter, cycloheximide protein synthesis inhibition counterscreen; AID 2314; max response, %; 300,000 compounds, 12% hits; in the data active = max response mostly above about 13%, no sharp cut-off; inactive = mostly below about 14%; note: read at 38.3 µM for the half of the compounds with a filed dose; 0% is about no effect
RE007 growth inh: less growth of the S. pombe RE007 Vpr strain. S. pombe RE007 Vpr strain, BacTiter-Glo ATP luminescence, 24 h. Potency, µM (series often up to 92.2 µM), inactives show top-dose activity change, negative = less growth, actives largely listed as inhibitors. 360,000 compounds, 0.21% hits. AID 651644; active = well fitted falling curve with a large enough effect; inconclusive = small, poorly fitted or top-dose-only effect; inactive = no such curve, though single readings can be large or run the other way; note: potency is the fitted concentration of half-maximal effect; % is set by controls: 0 for no effect and ±100 for the full control effect; nearly all actives have a fitted effect of over 50% in size
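Fission yeast RE007 carrying one integrated HIV-1 vpr copy, seeded at OD 0.01 in PMG+AL medium with 23 nL pinned compound. Grown 24 h at 30 degrees; viability read by BacTiter-Glo luminescence after 5 min.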
Tb PYK inh: blocks Trypanosoma brucei pyruvate kinase; Q57TT1; TbPYK enzyme, Kinase-Glo Plus ATP luminescence, 45 min; Potency, µM (series often up to 76.8 µM), without a hit: at the top dose activity, negative = inhibition, usual class: inhibitors; 410,000 compounds, 0.12% hits; AID 624173; note: potency is the fitted concentration of half-maximal effect; % is set by controls: 0 for no effect and ±100 for the full control effect; nearly all actives have a fitted effect of over 50% in size
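Quantitative HTS: titrated library compounds versus trypanosomal pyruvate kinase in TEA buffer (pH 7.2) containing KCl, MgCl2, BSA and Tween-20. Reactions were initiated with ADP, 130 uM final. Kinase-Glo Plus luminescence was read after 45 min at RT.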
LmPK inh: inhibitors of Leishmania mexicana pyruvate kinase | Potency, µM (series often up to 57.5 µM), for the others: top-dose activity change, negative = inhibition, actives largely listed as inhibitors | Q27686 | purified LmPK, Kinase-Glo ATP luminescence, 1 h | 290,000 compounds, 0.37% hits; note: potency is the fitted concentration of half-maximal effect; % is set by controls: 0 for no effect and ±100 for the full control effect
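Purified LmPK (0.1 nM) with 0.5 mM PEP and 0.1 mM ADP in imidazole buffer pH 7.2 with MgCl2/KCl, 1 h at room temperature. ATP formed was read by luciferase luminescence and normalized to no-enzyme and uninhibited controls.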
Shiga inhibitor: inhibitors of Shiga toxin in Vero cells; Vero cells, Shiga toxin protein synthesis inhibition reporter; 290,000 compounds, 9.2% hits; inhibition, % at 38.7 µM; in the data active = inhibition mostly above about 28%, no sharp cut-off; inactive = mostly below about 43%; note: 0% is about no effect
Giardia FBPA inh: inhibitors of Giardia lamblia fructose-1,6-bisphosphate aldolase | A8B2U2 | purified Giardia FBPA | Potency, µM (highest dose often 59.6 µM), for the others: at the top dose activity, negative = inhibition, actives largely listed as inhibitors | 290,000 compounds, 0.71% hits; note: potency is the fitted concentration of half-maximal effect; % is set by controls: 0 for no effect and ±100 for the full control effect; nearly all actives have a fitted effect of over 55% in size
Target sequence (A8B2U2 whole entry, looked up): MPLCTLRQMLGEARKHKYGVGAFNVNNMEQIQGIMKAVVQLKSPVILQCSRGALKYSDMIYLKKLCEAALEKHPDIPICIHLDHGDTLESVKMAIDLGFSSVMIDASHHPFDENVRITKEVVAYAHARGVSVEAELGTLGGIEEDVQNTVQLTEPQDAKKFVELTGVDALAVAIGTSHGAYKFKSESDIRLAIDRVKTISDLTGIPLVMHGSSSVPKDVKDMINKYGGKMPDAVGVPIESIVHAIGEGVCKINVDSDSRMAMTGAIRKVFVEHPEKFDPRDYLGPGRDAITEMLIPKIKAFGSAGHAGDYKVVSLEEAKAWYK
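Giardia FBPA (40 nM reagent) was preincubated 10 min at RT with compound (up to 57.5 uM final), then substrate plus GAPDH/TPI/NAD/arsenate coupling system with diaphorase/resazurin was added; resorufin fluorescence (525/598 nm) was read after 20 min.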
* hit, by the source's call; ? = inconclusive; nt = no result shown; + = active, no number; [ ] = another dose, or the depositor's remark. Unless noted, calls come from the whole dose curve; as a rule, active = well fitted curve in the direction sought with a large enough effect; inconclusive = small, poorly fitted or top-dose-only effect, or another doubt; inactive = no such curve, though single readings can be large; an effect the other way counts as inactive or inconclusive.

SMILES	CHX counter	RE007 growth inh	Tb PYK inh	LmPK inh	Shiga inhibitor	Giardia FBPA inh
O=C(Nc1ccccc1)c1cccc(C(F)(F)F)c1	11.3*	-0.7%	26.3%	-4.5%	33.3*	0.5%
CCc1ccc(Nc2n[n+](-c3ccccc3)c(-c3ccc(OCc4ccccc4)cc3)s2)cc1	19.0*	-2.9%	-6.8%	-2.8%	13.6	?
O=C1NCCN(Cc2ccc(Cl)c(F)c2)C1CC(=O)N1CCCO1 (configuration not stated)	13.0*	-24.9%	-8.6%	0.3%	38.3	-14.7%
CNc1cccc(-c2ccc(C(=O)N3CCOCC3)cc2)n1	nt	4.7%[18.4 µM]	-20.6%	nt	nt	nt
Cc1ccc(N/C=C/c2onc(C)c2[N+](=O)[O-])cc1	74.5*	-6.5%	0.0%	-13.9%	117.4*	1.0%
CC(=O)c1ccccc1C(=O)N1CCCC(C(=O)c2ccc(C(F)(F)F)cc2)C1 (configuration not stated)	54.3*	-6.7%	7.2%	9.9%	70.0*	-3.9%
Cc1cc(F)ccc1NCc1ccc([N+](=O)[O-])cc1	29.8*	24.6%	6.0%	-3.7%	71.1*	-6.9%
O=C(CNc1cccc(S(=O)(=O)N2CCOCC2)c1)Nc1ccccc1F	15.5	-9.1%	1.8%	-2.3%	-12.2	nt
Cc1ccc(S(=O)(=O)CCC(=O)Nc2nc(C(C)(C)C)cs2)cc1	0.5	-1.0%	6.5%	8.5%	5.1	5.7%
COc1ccc(Br)cc1CNC(=O)c1cnc2sc(N3CCCCCC3)nn2c1=O	nt	nt	-0.1%	nt	nt	nt
COC(=O)CN1C(=O)c2cccc3cccc1c23	-1.3	-5.1%	-1.3%	-4.4%	-7.1	-2.6%
O=C(N/N=C/c1ccccc1OC(F)F)C1=COCCO1	27.4*	2.7%	-1.0%	-6.9%	63.6*	-11.0%
O=C(O)C1CCCCC1C(=O)NCCc1ccc(F)cc1 (configuration not stated)	-2.5	13.0%	5.9%	2.8%	-4.2	-2.3%
C/C(Cn1nnc2ccccc21)=N\NC(=O)c1cccc(Br)c1	24.2*	-7.9%	-7.2%	-3.9%	+	-9.4%
N#CCc1nn(Cc2ccc(F)cc2)c(=O)c2ccccc12	-1.6	13.6%	8.2%	6.0%	-3.7	4.6%
O=C(/C(=C(\[O-])c1ccccc1)[n+]1ccc2ccccc2c1)c1ccc(Cl)cc1	27.9	-16.1%	5.0%	1.0%	68.2*	-9.6%
CN(C)c1ccc(NC(=O)CCSc2nc(-c3ccco3)cc(C(F)(F)F)n2)cc1	nt	nt	-18.9%	nt	nt	nt
Nc1c2c(nc3sc4c(c13)CCCC4)CCCCC2	70.8*	14.5%	-12.7%	-24.9%	129.7*	1.4%
CCOc1ccc(C(=O)Nc2ccc3c(c2)CCCN3S(=O)(=O)c2ccc(C)cc2)cc1	nt	nt	-7.5%	nt	nt	nt
C/C(CC(=O)Nc1ccc2c(c1)OCCO2)=N\NC(=O)c1ccccn1	11.0	2.3%	0.2%	-2.2%	12.8	?
CCOC(=O)c1ccccc1NC(=O)c1nn(C)c2c1COc1ccccc1-2	nt	nt	-3.2%	nt	nt	nt
CC1=C(C(=O)Nc2ccc(C)cc2C)C(CC(C)C)n2nc(SCc3ccccc3C)nc2N1 (configuration not stated)	nt	nt	3.9%	nt	nt	nt
Cc1ccc(NC(=O)c2ccc(-n3cccn3)c([N+](=O)[O-])c2)cc1C	34.2*	-17.8%	-6.5%	0.5%	45.4*	-22.6%
CC[C@H](C)[C@H](NC(=O)[C@@H](NC(=O)[C@@H](CC(=O)NO)Cc1ccccc1)[C@@H](C)CC)C(=O)O	-8.9	nt	nt	nt	15.0	3.5%
O=C(NCC(=O)N1CCc2ccccc2C1)c1ccccc1Cl	22.0*	18.0%	1.2%	-0.3%	70.9*	6.8%
Cc1cnc(CNc2ncncc2-c2ccccc2C)cn1	nt	nt	nt	nt	nt	-5.8%
CC(C)C(=O)NNc1nc2ccccc2s1	37.7*	2.4%	-4.9%	-7.5%	51.4*	-0.4%
CCn1c(-c2ccc(N(C)C)cc2)nc2ccccc21	23.1	-16.4%	-12.9%	-13.9%	73.1	nt
Cc1ccnc(NC(=O)CCC(=O)N(CC(=O)NCCc2ccccc2)Cc2ccco2)c1	5.4	8.0%	0.5%	2.5%	19.0	2.5%
COCCNC(=S)N1CCN(Cc2ccc3c(c2)OCO3)CC1	-2.1	1.7%	-3.9%	-1.5%	-8.7	5.3%
